Source: PubChem (several laboratories)
Shown are actives, neighbours in structure and some others; about 2.3% of the full set was active somewhere.
GLD-1 TGE inh: GLD-1-TGE RNA interaction inhibition (C. elegans); Q17339; 0.44% of 320,000 active; inhibition, % at 5.96 µM; AID 2280; purified GLD-1 + fluorescein TGE RNA, fluorescence polarization;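 active = percent inhibition above a per-plate cutoff, the plate mean of test compounds plus 3 SD, cut at about 30% in these data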;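 also: 0% = DMSO wells with GLD-1 and probe and 100% = wells lacking GLD-1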
Target sequence (Q17339 whole entry, looked up): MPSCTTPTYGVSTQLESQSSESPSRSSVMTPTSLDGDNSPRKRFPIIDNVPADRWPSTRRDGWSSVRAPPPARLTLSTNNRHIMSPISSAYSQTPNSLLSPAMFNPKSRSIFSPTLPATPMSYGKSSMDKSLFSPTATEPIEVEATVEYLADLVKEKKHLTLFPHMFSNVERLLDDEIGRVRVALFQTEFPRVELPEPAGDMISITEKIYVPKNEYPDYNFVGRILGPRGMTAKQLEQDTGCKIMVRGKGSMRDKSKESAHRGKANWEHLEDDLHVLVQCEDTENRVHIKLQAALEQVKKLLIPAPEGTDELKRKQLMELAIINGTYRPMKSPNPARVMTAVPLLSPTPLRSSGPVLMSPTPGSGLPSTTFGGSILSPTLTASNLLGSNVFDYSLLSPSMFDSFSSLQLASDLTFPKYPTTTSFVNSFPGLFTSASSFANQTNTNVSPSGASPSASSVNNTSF
Mcl1 Noxa PPI: Mcl-1/Noxa interaction inhibition. 1.5% of 220,000 active. Q07820. inhibition, % at 21.7 µM. TR-FRET Mcl-1/Noxa peptide binding, 2 h;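 active = compounds that cut the protein-peptide binding signal by more than 50% relative to plate controls in a single-dose test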;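 also: His-tagged Mcl-1 with rhodamine Noxa BH3 peptide and terbium anti-His antibody; 0% = Mcl-1 plus Noxa peptide wells and 100% = peptide-only wells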
Mcl1-Bid inh: disrupts binding of human Mcl-1 to Bid peptide. Q07820. TR-FRET Mcl-1/Bid-Dy647 peptide binding, 1536-well. inhibition, % at 21.7 µM. 0.97% of 220,000 active. AID 1021;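 active = compounds that cut the binding signal by more than half at the single screening dose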;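 also: His-tagged Mcl-1 with europium anti-His antibody binding Bid BH3 peptide; 0% = Mcl-1 plus peptide wells and 100% = peptide-only wells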
MCL1 BIM primary: inhibitors of human MCL1 binding to BIM-BH3 peptide; Q07820; GST-MCL1 / FITC-Bim-BH3 fluorescence polarization; inhibition, % at 10.9 µM; 0.68% of 320,000 active; AID 2057;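 active = inhibition above the mean inhibition of all tested compounds plus 3 SD, set per campaign, cut at about 40% in these data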;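 also: 0% = DMSO wells and 100% = unlabeled Bim-BH3 peptide control; higher means more loss of mP so more displacement of Bim peptide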
BCLXL inh: Bcl-xL (human) inhibition; AID 2129; 0.7% of 320,000 active; GST-Bcl-xL / FITC-Bim BH3 peptide fluorescence polarization; inhibition, % at 10.9 µM;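 active = inhibition above the mean of all tested compounds plus 3 SD, cutoff set per campaign, cut at about 30% in these data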;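 also: 0% = DMSO wells and 100% = unlabeled Bim-BH3 peptide competitor; inhibitors lower millipolarization by displacing the labeled peptide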
Target sequence (Q07817 whole entry, looked up): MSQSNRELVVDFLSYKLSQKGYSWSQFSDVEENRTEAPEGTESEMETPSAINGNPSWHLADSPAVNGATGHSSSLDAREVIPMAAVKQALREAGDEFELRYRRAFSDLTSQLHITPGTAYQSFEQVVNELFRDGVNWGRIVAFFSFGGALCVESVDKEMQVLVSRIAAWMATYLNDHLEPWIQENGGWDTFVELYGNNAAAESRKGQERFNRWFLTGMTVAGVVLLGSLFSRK
Mcl-1 Bim block: human Bim-Mcl-1 interaction inhibition | Bead-based flow cytometry, Bim peptide-Mcl-1 binding | inhibition, % at 10 µM | 0.1% of 190,000 active | AID 1009; in the data active = inhibition above about 40%;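 also: 0% = no compound tracer wells and 100% = peptide blocker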
An asterisk follows results filed as active; / = not tested or not shown.

SMILES	GLD-1 TGE inh	Mcl1 Noxa PPI	Mcl1-Bid inh	MCL1 BIM primary	BCLXL inh	Mcl-1 Bim block
Brc1ccc(NC2=Nc3ccccc3CC2)cc1	-4.8	6.4	-14.4	9.1	41.0*	1.0
C=CCOC(=O)C(=O)/C=C/c1c(C)n(C)n(-c2ccccc2)c1=O	3.9	-10.6	-8.6	5.2	3.7	0.0
CCC(C)(C)n1nnnc1C(c1cccc(C#N)c1)N1CCN(c2cccc(C)c2C)CC1 (stereo unspecified)	-0.8	70.4*	-10.5	-4.1	-3.6	-3.0
COc1ccc(N)cc1-n1c(C)ccc1C	11.0	21.3	-85.5	45.6*	38.4*	2.0
O=C(NCCCN1CCOCC1)c1ccc2c(c1)N(Cc1cccc(Cl)c1)C(=O)c1ccccc1S2=O (stereo unspecified)	-10.9	/	/	-1.1	0.5	/
C=CCOc1ccc2ccccc2c1CNCCCN1CCOCC1	-4.1	17.9	0.0	6.4	6.5	0.0
CC(=O)Nc1sc(N/N=C/c2ccc(C)cc2)nc1-c1ccc(C)cc1	-2.9	23.8	-37.7	12.1	4.3	/
NC(=S)n1[nH]c(-c2ccc([N+](=O)[O-])cc2)c(N=Nc2ccc(Cl)cc2)c1=O	/	73.1*	97.8*	/	/	0.0
CC(C)N1C(=S)SC(C)(C)C1n1oc(=O)n(-c2cccc(Cl)c2)c1=O (stereo unspecified)	3.9	2.3	-24.4	5.0	129.0*	-3.0
Cc1cccc(NC(=O)c2cc3cc([N+](=O)[O-])ccc3s2)n1	-2.7	59.7*	33.5	-9.4	0.3	5.0
COC(=O)c1ccc(C(=O)NC2CCCN(Cc3ccc(Cl)cc3)C2)nc1 (stereo unspecified)	-2.6	/	/	-1.4	-0.2	/
O=C(CCCSc1ccccc1)Nc1nc(-c2ccco2)c(-c2ccco2)s1	1.1	52.1*	-5.7	22.3	7.3	-1.0
Cc1ccc(S(=O)(=O)NC(C)(C)C)cc1C(=O)OC(C)C(=O)NC1CC1 (stereo unspecified)	8.1	/	/	0.0	6.0	/
Cc1ccccc1NC(=O)C(=O)Nc1ccccc1C	-0.1	-14.4	-17.1	2.0	5.3	/
Nc1cc(N)c(OCC(F)(F)F)cc1OCC(F)(F)F	30.3	12.7	-44.7	29.5	39.3*	0.0
CC(C)(C)OC(=O)NC1CONC1=O (stereo unspecified)	-0.5	20.9	-39.6	3.2	7.4	-3.0
CCCCNC(=O)CCc1nc2cccnc2n1Cc1ccc(OC)cc1	-3.4	0.7	-1.5	-1.6	1.3	-1.0
COc1ccc(C(=O)c2ccc3oc(-c4ccc(OC)cc4)c(C#CCCO)c3c2)cc1	3.7	/	/	11.5	7.8	/
O=C(N/C=C/c1ccco1)NCc1ccccc1	-2.4	63.8*	-64.8	18.8	7.2	0.0
Cc1ccc(Cl)cc1N1CCN(C(=O)CSc2ccsc2[N+](=O)[O-])CC1	-1.0	54.9*	-16.4	10.8	9.0	-8.0
O=C1NCCCC2c3cc(O)c4ccccc4c3OC12N1CCCCC1 (stereo unspecified)	26.9	78.2*	0.0	56.6*	52.1*	5.0
Cc1cc(NC(=O)/C(C#N)=C/c2ccco2)n(-c2ccccc2)n1	6.6	8.0	-22.7	-2.0	1.5	-2.0
CCOc1cccc(C(=O)Nc2ccc(N(CC)CC)cc2)c1	2.3	64.8*	-29.8	6.4	6.5	0.0
O=C(O)CCc1ccc(-c2ccc(Br)cc2)n1Cc1ccco1	3.2	51.5*	-36.6	6.8	1.8	0.0
Cc1ccc(/C=N/Nc2cccc3cccnc23)c(O)c1	4.6	19.0	-37.3	7.8	7.5	-6.0
SMILES	GLD-1 TGE inh	Mcl1 Noxa PPI	Mcl1-Bid inh	MCL1 BIM primary	BCLXL inh	Mcl-1 Bim block
COc1ccc(Cn2c(=O)[nH]c3cc(C(=O)NCCCN4CCCC4=O)ccc3c2=O)cc1	3.5	16.2	-11.3	7.1	4.4	0.0
CN(C)c1ccc(/C=c2\sc3nc(-c4ccccc4)nn3c2=O)cc1	/	78.8*	73.1*	/	/	-4.0
O=C(CSc1ccccc1)Nc1ccccc1C(=O)O	6.6	39.1	55.9*	0.3	0.9	2.0
Cc1cccc(Nc2ncnc3onc(-c4cccc(Cl)c4)c23)c1	5.6	/	/	1.3	3.4	/
COc1c(N2CCNC(C)C2)c(F)cc2c(=O)c(C(=O)O)cn(C3CC3)c12 (stereo unspecified)	3.7	/	/	5.4	3.1	/
Cc1cc(=O)cc(C)n1-c1ccccc1N	4.3	/	/	10.6	4.3	/
CN(C)c1ccc(N=C/C=C2\N(C)c3ccccc3C2(C)C)cc1	0.1	70.8*	-147.5	-1.9	6.0	1.0
COc1ccc(N2CCC(CNS(=O)(=O)c3cccc(C(F)(F)F)c3)C2)cc1 (stereo unspecified)	-2.2	80.3*	5.6	4.4	9.8	0.0
COc1ccc(-c2csc(Cc3nnc4n3CCCCC4)n2)cc1OC	-1.2	62.5*	55.4*	0.5	1.1	2.0
COc1cc(NCCC(=O)c2cccs2)c(OC)cc1Cl	-1.1	86.4*	-28.4	1.7	3.4	-1.0
Nc1cc(S(=O)(=O)Nc2cc(Cl)ccc2Cl)ccc1N1CCOCC1	7.0	-9.8	-72.9	21.2	12.8	/
Cc1cccc(NC(=O)CNC(=O)c2cccs2)n1	6.2	/	/	7.8	4.2	/
CC/C(=N/Nc1cccc(C)c1)c1cnnc(SC)n1	7.2	19.2	-5.1	31.1	46.2*	-9.0
CSCC(C)N1CCC(n2nccc2NC(=O)c2ccccc2C)CC1 (stereo unspecified)	23.0	/	/	38.7	37.8*	/
COc1ccc(Cn2c(CCC(=O)NCc3ccco3)nc3cccnc32)cc1	-5.4	64.9*	-43.7	-3.0	0.3	-3.0
COC(=O)c1c(NC(=O)C2CC2)sc2c1CCN(C(C)=O)C2	0.5	13.0	-13.0	-2.9	-0.2	0.0
CCOC1OC(=O)C(Cl)=C1Nc1ccccc1C (stereo unspecified)	-8.2	1.7	6.3	2.8	6.6	-4.0
CC1(C)CC(=O)C2=C(C1)Nc1ccccc1NC2c1cc(Cl)ccc1O (stereo unspecified)	9.8	/	/	-0.4	13.2	/
CC/C(=N/Nc1ccc(Cl)cc1)c1cnnc(SC)n1	6.4	9.7	-15.4	11.1	10.2	-3.0
O=C(Nc1cccc(Cl)c1)c1cc(N=Nc2ccc([N+](=O)[O-])cc2Cl)ccc1O	-6.3	108.8*	100.2*	6.3	1.1	/
CCOC(=O)c1c(NC(=O)Cn2nnc(-c3ccccc3Cl)n2)sc(C)c1C	4.0	16.7	-3.7	9.8	5.1	-4.0
COc1ccccc1CC1(C)NC(=O)N(CC(=O)N2CCc3ccccc3C2)C1=O (stereo unspecified)	-4.5	14.6	56.6*	-7.9	-3.1	1.0
